{
  "source": "PubChem BioAssay (NCATS)",
  "key": {"[1]": {"settings": "Ebola virus entry assay, reporter ratio channel; AC50: Channel type: primary unless noted; outcome: Channel type: primary unless noted"}, "[2]": {"settings": "Ebola virus entry cell assay, ratio channel"}},
  "note": "Where “and” joins values, the source holds several entries; their conditions need not be identical. Equal entries are not always repeated. Calls of active or inactive are those of the source.",
  "data": [
    {"smiles": "COc1cc2nc(N3CCN(C(=O)c4ccco4)CC3)nc(N)c2cc1OC", "values": [
      {"measurement": "AC50", "setting": "[1]", "result": "12.6 µM (active)"},
      {"measurement": "AC50", "setting": "[2]", "result": "12.6 µM (active)"}
    ]},
    {"smiles": "CN1CCN(CCCN2c3ccccc3Sc3ccc(Cl)cc32)CC1", "values": [
      {"measurement": "AC50", "setting": "[1]", "result": "3.98 µM (active)"},
      {"measurement": "AC50", "setting": "[2]", "result": "14.1 µM (active)"}
    ]},
    {"smiles": "COc1ccccc1OCCNCC(O)COc1cccc2[nH]c3ccccc3c12", "note": "(stereo not given)", "values": [
      {"measurement": "AC50", "setting": "[1]", "result": "2.24 µM (active)"},
      {"measurement": "AC50", "setting": "[2]", "result": "10 µM (active)"}
    ]},
    {"smiles": "Clc1ccc(C(c2ccccc2Cl)C(Cl)Cl)cc1", "note": "(stereo not given)", "values": [
      {"measurement": "AC50", "setting": "[1]", "result": "22.4 µM (active)"},
      {"measurement": "outcome", "setting": "[2]", "result": "inactive"}
    ]},
    {"smiles": "C[C@@H](NCCCc1cccc(C(F)(F)F)c1)c1cccc2ccccc12", "values": [
      {"measurement": "AC50", "setting": "[1]", "result": "3.55 µM (active)"},
      {"measurement": "AC50", "setting": "[2]", "result": "12.6 µM (active)"}
    ]},
    {"smiles": "CN(C)CC[C@@H](c1ccc(Br)cc1)c1ccccn1", "values": [
      {"measurement": "AC50", "setting": "[1]", "result": "39.8 µM (active)"},
      {"measurement": "outcome", "setting": "[2]", "result": "inactive"}
    ]},
    {"smiles": "Cc1ccccc1C(OCCN(C)C)c1ccccc1", "note": "(stereo not given)", "values": [
      {"measurement": "AC50", "setting": "[1]", "result": "8.91 µM (active)"},
      {"measurement": "AC50", "setting": "[2]", "result": "8.91 µM (active)"}
    ]},
    {"smiles": "CCN(CC)CCNC(=O)c1c(C)[nH]c(/C=C2\\C(=O)Nc3ccc(F)cc32)c1C", "values": [
      {"measurement": "outcome", "setting": "[1]", "result": "inactive [Channel type: confirmation]"},
      {"measurement": "AC50", "setting": "[2]", "result": "3.16 µM (active)"}
    ]},
    {"smiles": "CC[C@]1(O)C[C@@H]2CN(CCc3c([nH]c4ccccc34)[C@@](C(=O)OC)(c3cc4c(cc3OC)N(C)[C@H]3[C@@](O)(C(=O)OC)[C@H](OC(C)=O)[C@]5(CC)C=CCN6CC[C@]43[C@@H]65)C2)C1", "values": [
      {"measurement": "AC50", "setting": "[1]", "result": "1 µM (active) and 891 nM (active)"},
      {"measurement": "AC50", "setting": "[2]", "result": "0.01 µM (active)"}
    ]},
    {"smiles": "CN1CCN(C2=Nc3ccccc3Oc3ccc(Cl)cc32)CC1", "values": [
      {"measurement": "AC50", "setting": "[1]", "result": "31.6 µM (active)"},
      {"measurement": "outcome", "setting": "[2]", "result": "inactive"}
    ]},
    {"smiles": "CCCN(CCc1cccs1)[C@H]1CCc2c(O)cccc2C1", "values": [
      {"measurement": "AC50", "setting": "[1]", "result": "25.1 µM (active)"},
      {"measurement": "AC50", "setting": "[2]", "result": "15.8 µM (active)"}
    ]},
    {"smiles": "O=C1Cc2cc(CCN3CCN(c4nsc5ccccc45)CC3)c(Cl)cc2N1", "values": [
      {"measurement": "AC50", "setting": "[1]", "result": "17.8 µM (active)"},
      {"measurement": "AC50", "setting": "[2]", "result": "15.8 µM (active)"}
    ]},
    {"smiles": "OCCN1CCN(CCCN2c3ccccc3Sc3ccc(C(F)(F)F)cc32)CC1", "values": [
      {"measurement": "AC50", "setting": "[1]", "result": "3.16 µM (active)"},
      {"measurement": "AC50", "setting": "[2]", "result": "8.91 µM (active)"}
    ]},
    {"smiles": "CNCC[C@H](Oc1cccc2ccccc12)c1cccs1", "values": [
      {"measurement": "AC50", "setting": "[1]", "result": "3.55 µM (active)"},
      {"measurement": "AC50", "setting": "[2]", "result": "10 µM (active)"}
    ]},
    {"smiles": "CCCSc1ccc2nc(NC(=O)OC)[nH]c2c1", "values": [
      {"measurement": "outcome", "setting": "[1]", "result": "inactive [Channel type: confirmation]"},
      {"measurement": "AC50", "setting": "[2]", "result": "8.91 µM (active)"}
    ]}
  ]
}
